The source of these data is PubChem BioAssay AID651813 (National Center for Advancing Translational Sciences (NCATS), 2012).

Screen size: about 2,100 compounds; about 1,100 (52%) were called active. Inconclusive results (about 27%) are left out. The set was probably picked from earlier hits. The list shows a part of the results. Values without a mark were called inactive. Calls come from the whole dose curve; as a rule, active = well fitted inhibition curve with a large enough effect; inconclusive = small, poorly fitted or top-dose-only effect; inactive = no such curve, though single readings can be large or run the other way.
Potency is the fitted concentration of half-maximal effect.

For the assay, the target named is DNA dC->dU-editing enzyme APOBEC-3G (Homo sapiens) (UniProt Q9HC16). Kind of assay: qHTS for inhibitors of Vif-A3G interactions: Cherry picks counterscreen.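 For max response: max response given as percent of control signal.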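 Note: hits raise yellow fluorescence by blocking Vif-driven A3G-eYFP degradation; nearly all actives have a fitted effect of over 70% in size.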 Conditions: HeLa A3G-eYFP + Vif (tagged APOBEC3G with the HIV-1 protein that degrades it), eYFP fluorescence, 24 h. The gist of the method: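 HeLa cells stably expressing A3G-eYFP and Vif were treated for 24 h at 37 deg C with compounds at several concentrations; yellow fluorescence (Ex 488 nm, Em 500-530 nm) read by Acumen Explorer, MG132 as positive control.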
Sequence of DNA dC->dU-editing enzyme APOBEC-3G (Homo sapiens) (Q9HC16 whole entry, looked up): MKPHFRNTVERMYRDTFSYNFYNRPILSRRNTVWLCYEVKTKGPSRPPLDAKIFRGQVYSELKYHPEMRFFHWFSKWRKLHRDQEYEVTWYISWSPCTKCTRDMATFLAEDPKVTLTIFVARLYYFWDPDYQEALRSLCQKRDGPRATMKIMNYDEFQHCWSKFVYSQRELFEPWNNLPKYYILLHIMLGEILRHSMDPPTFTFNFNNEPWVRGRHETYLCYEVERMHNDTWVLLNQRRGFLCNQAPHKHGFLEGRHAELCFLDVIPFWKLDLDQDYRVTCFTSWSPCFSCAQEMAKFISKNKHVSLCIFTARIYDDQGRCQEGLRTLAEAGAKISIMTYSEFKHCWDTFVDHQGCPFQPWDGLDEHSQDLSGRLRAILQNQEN
Background: Quantitative high-throughput screening tests each substance at several concentrations.
`CN[C@H]1CCc2cc(OC)c(OC)c(OC)c2-c2ccc(N(C)CC(OC)OC)c(=O)cc21`: the Potency is 6.27 µM (active).

Take `COc1ccc2cc(C(=O)C3CCCN(Cc4ccccn4)C3)ccc2c1` (stereo unspecified): the max response was -1.88%.

As for `C=C(C(=O)c1ccccc1)C(C)C(=C)C(=O)c1ccccc1`, the Potency was 8.86 µM (active).

Consider `Cc1ccc(F)c(S(=O)(=O)NC(=O)C2(C)CCN2C(=O)Cc2ccc(Cl)cc2Cl)c1` (stereo unspecified), for which the max response was 13%.

For the compound `Cc1ccc(CSc2nc(-c3ccc(C(C)(C)C)cc3)nc3cc(=O)[nH]n23)cc1`, the max response was 28.6%.

Turning to `CCC(=O)OCc1cnc(C)c2oc(=O)c(C(=O)Nc3ccccc3C(F)(F)F)cc12`, the max response is -2.09%.

Consider `COc1cc(OC)cc(C(=O)Nc2ccc(N3CCN(C(=O)c4cccs4)CC3)cc2)c1`, for which the Potency was 6.27 µM (active).

On to `O=C1c2cccc3c(N4CCCCC4)ccc(c23)C(=O)N1c1ccc(O)cc1`, for which the max response is 54.2%.

Turning to `CCC(=O)Nc1nc2ccc(NC(=O)c3cc(OC)c(OC)c(OC)c3)cc2s1`, the max response was -0.685%.

Take `Cc1cc(N(C)C)c(C)cc1/C=C/c1ccnc2ccccc12`: the Potency was 10.3 µM (active).

Take `CC[n+]1c(/C=C/Nc2ccccc2)oc2ccc(OC)cc21`: the Potency was 14.6 µM (active).

For the compound `CCOc1cc(Br)cc(/C=C2\SC(=Nc3ccccc3)NC2=O)c1O`, the max response is -7.55%.

As to `CCN(CC)C(=O)Cn1c(C)c(/C=C/c2cc[n+](C)cc2)c2ccccc21`, the Potency is 15.8 µM (active).

For the compound `COc1cccc2nccc(/C=C/c3ccc(N(C)C)cc3)c12`, the Potency was 18.4 µM (active).

With `CCOc1ccc(CN2C(=O)c3ccccc3Sc3ccc(C(=O)O)cc32)cc1`, the Potency is 4.61 µM (active).

For `CC[N+](C)(C)c1ccc(/C=C/c2ccncc2)cc1`, the Potency was 16.4 µM (active).

`N#CC(C(=S)Nc1ccccc1)c1nc2ccccc2[nH]1` (stereo unspecified): the max response was -4.48%.

Regarding `CN1CCC(OC(=O)c2cc3cc(Cl)cc(Cl)c3oc2=O)CC1`, the max response was 17.4%.

In the case of `CN(C)C(=O)c1cccc(-c2cnc3c(NC=O)cc(-c4ccccc4F)cn23)c1`, the max response was -0.0482%.

`Cc1cc2c(cc(C(=O)OCC(=O)NCc3cccs3)n2C(C)C)o1`: the Potency was 6.27 µM (active).

With `CCCCn1c(N)c(N(CCC(C)C)C(=O)c2ccc([N+](=O)[O-])o2)c(=O)[nH]c1=O`, the max response was -4.38%.

Regarding `Nc1c(C(=O)N/N=C/c2ccccc2Cl)oc2nc(-c3ccccc3)cc(-c3ccco3)c12`, the Potency was 2.91 µM (active).

On to `Cc1ccc(/C=N/NC(=O)C2COc3ccccc3O2)s1` (stereo unspecified), for which the Potency is 7.9 µM (active).

Consider `Cc1ccc2ccc3c(c2n1)NS(=O)(=O)c1ccc(C(F)(F)F)cc1-3`, for which the Potency is 11.6 µM (active).

As for `c1cc(SC2CCCCC2)cc(-c2nc3cnccn3c2NC2CCCCC2)c1`, the max response is 17.4%.

For the compound `Clc1ccccc1/C=N/NC1=Nc2cccc3cccc1c23`, the Potency is 9.2 µM (active).

Turning to `CC(C)(C)c1ccc(C(=O)C[n+]2cccc3cc(Cl)ccc32)cc1`, the Potency is 18.4 µM (active).

As to `COc1cc(/C=C2\SC(=S)N(NC(=O)c3ccccc3OC)C2=O)ccc1O`, the max response was -17.8%.

On to `COc1ccc(-n2nnnc2-c2cccc(OC)c2)cc1`, for which the Potency was 1.98 µM (active).

In the case of `CN1/C(=C/C=C(/C#N)C(N)=O)C(C)(C)c2ccccc21`, the Potency is 9.94 µM (active).

With `O=C(NCc1ccc2c(c1)OCO2)c1cc([N+](=O)[O-])ccc1N1CCCCC1`, the Potency was 1.98 µM (active).

As to `O=C(N=c1ccn(-c2nc3ccccc3nc2NS(=O)(=O)c2ccccc2)cc1)c1cccs1`, the max response was 0.295%.

As to `CCOC(=O)C(C)Oc1cccc2c(=O)n(CC(=O)NCc3ccco3)ccc12` (stereo unspecified), the Potency is 1.4 µM (active).

On to `O=C(c1ccccn1)C1CCCN(Cc2cn[nH]c2-c2cc3ccccc3o2)C1` (stereo unspecified), for which the max response is 0.488%.

In the case of `COc1ccc(-c2cc(NC(C)=O)c3ncc(-c4cc(OC)c(OC)c(OC)c4)n3c2)cn1`, the Potency was 5.59 µM (active).

In the case of `CN(C)c1ccc(/C=C/c2cc(N(C)C)nc3ccccc23)cc1`, the Potency was 6.51 µM (active).

Take `COc1ccccc1N=C1NC(=O)/C(=C/c2ccc(N(C)C)cc2)S1`: the max response was 38.1%.

On to `COc1ccc(N/C=C2\C(=O)CCc3c2oc2cc(Cl)c(O)c(Cl)c32)cc1`, for which the max response was -5.39%.

Regarding `Cc1cc2nc3c(=O)n(CCc4ccccc4)c(=O)[nH]c3nc2cc1N`, the Potency was 3.66 µM (active).

Regarding `Cc1ccc2[nH]cc(/C=C/c3cc[n+](C)cc3)c2c1`, the Potency was 1.4 µM (active).

In the case of `O=C1S/C(=C\c2ccc(N3CCOCC3)o2)C(=O)N1c1ccccc1`, the Potency was 1.98 µM (active).

`CCn1c2ccccc2c2cc(NC(=O)CNCc3ccccc3OC)ccc21`: the Potency was 6.27 µM (active).

Take `COc1ccc(NC(=O)C2(C)Cc3c(-c4cccc(C(N)=O)c4)ccnc3O2)cc1` (stereo unspecified): the Potency was 4.44 µM (active).

As to `Cn1c(=O)c2cc(NC(=O)Cc3cccc4ccccc34)ccc2n1-c1ccccc1`, the Potency is 11.2 µM (active).

For `Cc1c(/C=N\NC(=O)c2cc3ccccc3o2)c2ccccc2n1C`, the Potency was 3.96 µM (active).

With `N#C/C(=C\c1ccc(N2CCOCC2)o1)C(=O)NC1CCCCC1`, the Potency is 17.7 µM (active).

As for `Cc1ccc(S(=O)(=O)CCSc2nc(C)cc(C(F)(F)F)c2C#N)cc1`, the Potency was 17.7 µM (active).

In the case of `CC(OC(=O)/C(C#N)=C/c1ccc(N(C)C)cc1)C(=O)N(C)Cc1ccccc1` (stereo unspecified), the Potency is 23.1 µM (active).

As for `C/C(CCc1ccc2c(c1)OCO2)=N\NC(=S)NC(C)C`, the max response was 4.06%.

`O=C1CN(C(=O)c2cc(Br)c(Br)s2)c2ccccc2N1`: the Potency was 12.5 µM (active).

`Cc1cccc(-c2noc(-c3ccc(NCc4ccco4)c([N+](=O)[O-])c3)n2)c1`: the Potency is 20.6 µM (active).

With `CCN(CCCN(C)C)c1ccc(/C=C/c2ccnc3ccccc23)cc1`, the Potency was 18.4 µM (active).

For `CCCCN(CCCC)c1ccc(/C=C/c2ccnc3ccccc23)cc1`, the Potency is 16.4 µM (active).

On to `CN(C)c1ccc(C=Cc2nccc3ccccc23)cc1`, for which the Potency is 14 µM (active).

For `Cc1ccc2nc(/C(C#N)=C/c3ccc(-c4ccc(C(=O)OC(C)C)cc4)o3)[nH]c2c1`, the Potency is 3.66 µM (active).

Turning to `O=C1NC(c2cccc(Cl)c2)Nc2ccccc21` (stereo unspecified), the Potency is 12.5 µM (active).

As to `Cc1ccc(NC2=C(Cl)C(=O)N(C3CCCCC3)C2=O)cc1`, the max response was 6.01%.

On to `NN=C1c2ccccc2C(=O)C1C(=O)C(c1ccccc1)c1ccccc1` (stereo unspecified), for which the Potency is 15.8 µM (active).

Consider `COc1ccc(-c2nc3cnccn3c2NC2CCCCC2)cc1-c1cccc(Cl)c1`, for which the max response is -10.6%.

Consider `CCN(CC(=O)NCc1ccc(F)cc1)C(=O)/C=C/c1ccc(OC)c(S(=O)(=O)NC(C)C)c1`, for which the Potency is 3.53 µM (active).

Regarding `O=[N+]([O-])c1ccc(/C=C/C2=NN(c3ccccc3)C(c3ccco3)C2)o1` (stereo unspecified), the Potency is 2.31 µM (active).

Take `Cc1ccc(N2C(=O)[C@@H]3[C@H](C2=O)[C@H]2C=C(C(=O)c4ccccc4)C=CN2[C@@H]3C(=O)c2ccc(Cl)cc2)cc1`: the max response is -6.73%.

For `COc1ccc(-c2cc(C(F)F)n3ncc(C(=O)N4CCc5ccccc54)c3n2)cc1`, the Potency is 2.23 µM (active).

For `O=C1/C(=C\c2ccc(O)cc2)SC(=S)N1Cc1ccccc1`, the max response was 39.2%.

As to `CCCN1C=CC(=CC=C(C#N)C#N)C=C1`, the Potency is 9.94 µM (active).

For the compound `CCOC(=O)N1CCc2c(sc3c2C(=O)NC(c2ccc(N(C)C)cc2)N3)C1` (stereo unspecified), the Potency was 4.11 µM (active).

In the case of `Cc1ccc(-c2cc(C(=O)N/N=C/c3c[nH]c4ccccc34)[nH]n2)cc1`, the Potency is 4.98 µM (active).

Take `COC(=O)Cn1c(C)c(/C=C/c2cc[n+](C)cc2)c2ccccc21`: the Potency is 9.2 µM (active).

On to `CCOC1=C/C(=C/c2c(N)n3nc(-c4ccccc4)sc3nc2=O)C=CC1=O`, for which the max response was 19.6%.

For `Cc1[nH]c2ccccc2c1/C=C/c1ccc2ccccc2n1`, the Potency was 16.4 µM (active).

Regarding `CN(C)S(=O)(=O)c1ccc2c(c1)/C(=C/c1cc3c([nH]1)CCCC3)C(=O)N2`, the Potency was 2.8 µM (active).

Turning to `Cc1cc(/C=C/c2ccnc3ccccc23)ccc1N`, the Potency was 18.4 µM (active).

On to `O=C(/C=C/c1ccncc1)c1cc(Cl)ccc1O`, for which the max response was -22.8%.

With `Fc1ccc2nc3[nH]c4ccccc4c3nc2c1`, the Potency is 0.396 µM (active).

As to `CC(C)(C)n1ncc2c(=O)n(CC(=O)NCc3ccc(F)cc3)cnc21`, the Potency was 7.9 µM (active).

Regarding `COc1ccccc1/C=N/NC(=O)c1cc2c(OC)c(OC)ccc2[nH]1`, the Potency was 5.59 µM (active).

Turning to `CN(C)c1ccc(/C=C/C=C/c2ccnc3ccccc23)cc1`, the Potency is 4.61 µM (active).

As for `COc1ccc(C(=O)NC(=S)NCc2cccnc2)cc1Cl`, the max response was -0.724%.

Consider `Cc1c(Cl)cccc1-c1ccc(/C=C(\C#N)c2nc3ccccc3[nH]2)o1`, for which the Potency was 10.3 µM (active).

For `Cc1cc([N+](=O)[O-])ccc1-c1ccc(/C=N/NC(=O)c2ccc(Br)o2)o1`, the Potency is 20.6 µM (active).

Take `Cc1ccc(C2=NN(S(=O)(=O)c3ccccc3)C(c3ccccc3O)C2)cc1` (stereo unspecified): the Potency is 13 µM (active).

`COc1ccccc1NC(=O)c1oc2ccccc2c1NC(=O)c1cccc(OC)c1OC`: the Potency is 5.8 µM (active).

As to `CCOC(=O)Cc1csc(NC(=O)c2sc3nc4c(C)cc(C)cc4cc3c2N)n1`, the Potency was 20.6 µM (active).

Turning to `Cn1c(/C=C/c2ccc([N+](=O)[O-])o2)nc2ccccc2c1=O`, the Potency is 14.6 µM (active).

Regarding `Cc1ccc2nsnc2c1NC(=O)c1ccc(-c2cc(Cl)ccc2Cl)o1`, the Potency was 14 µM (active).

For `O=C(c1ccccc1F)n1c2c(c3ccccc31)CCCC2`, the Potency was 15.8 µM (active).

As to `CCC(C)Sc1cc(-c2nc3ccccn3c2NC2CCCCC2)ccc1OC` (stereo unspecified), the max response was 6.89%.

Take `S=C(NC1CCCCC1)N(CCc1ccccc1)CCc1ccccc1`: the max response is -10.7%.

On to `C[n+]1ccc(/C=C/c2c[nH]c3ccc(F)cc23)cc1`, for which the Potency is 5.8 µM (active).

In the case of `COC(=O)c1ccccc1NC(=O)C1CC(=O)N(c2ccc(OC)cc2)C1` (stereo unspecified), the max response was -25.1%.

With `N#Cc1c(C(F)(F)F)cc(-c2ccccc2)nc1SCc1nc(N)nc(N2CCOCC2)n1`, the Potency is 2.91 µM (active).
